Assay outcomes deposited in PubChem BioAssay by National Center for Advancing Translational Sciences (NCATS).
VDR inhibitor: vitamin D3 receptor (human) inhibition | P11473 | VDR-SRC2-3 peptide fluorescence polarization, 2 h | Potency, µM, usual class: inhibitors | actives 0.93% (n = 400,000) | AID 504847
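After 23 nl compound addition and a short centrifugation, plates sat for 2 hours at ambient temperature; polarization of fluorescence then indicated loss of VDR binding to peptide SRC2-3.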
PLK1 PBD inh: inhibitors of human PLK1 polo-box domain binding | P53350 | Plk1 PBD binding of FITC phosphopeptide, fluorescence polarization | Potency, µM, actives largely listed as inhibitors | actives 2.8% (n = 360,000) | AID 720504; also: series mostly up to about 57 µM; nearly all actives have a fitted effect of over 65% in size
Rango-impB inh: prevents formation of the Rango-importin beta complex; AID 540263; Rango CFP/YFP FRET sensor + importin beta, 45 min; Potency, µM (highest dose often 92.2 µM); actives 0.031% (n = 340,000); Q14974; calls by dose curve; also: nearly all actives have a fitted effect of over 15% in size
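Inhibition scored from the CFP 486 nm/YFP 530 nm FRET ratio 45 min after adding 0.125 microM importin beta to 50 nM Rango biosensor preincubated 5 min with compound (room temperature, PBS with DTT, Tween-20, BSA). No-importin wells as positive control.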
PI5P4Ka inh: blocks human PI5P4K alpha kinase activity; P48426; PI5P4Kalpha enzyme, ADP-Glo luminescence, 60 min; hits give low values; AID 652105; actives 1.2% (n = 330,000); max response, %; active = max response of -50% or lower; inconclusive = between -30% and -50%; inactive = -30% or higher; also: value at the top dose of about 77 µM
Target sequence (P48426 whole entry, looked up): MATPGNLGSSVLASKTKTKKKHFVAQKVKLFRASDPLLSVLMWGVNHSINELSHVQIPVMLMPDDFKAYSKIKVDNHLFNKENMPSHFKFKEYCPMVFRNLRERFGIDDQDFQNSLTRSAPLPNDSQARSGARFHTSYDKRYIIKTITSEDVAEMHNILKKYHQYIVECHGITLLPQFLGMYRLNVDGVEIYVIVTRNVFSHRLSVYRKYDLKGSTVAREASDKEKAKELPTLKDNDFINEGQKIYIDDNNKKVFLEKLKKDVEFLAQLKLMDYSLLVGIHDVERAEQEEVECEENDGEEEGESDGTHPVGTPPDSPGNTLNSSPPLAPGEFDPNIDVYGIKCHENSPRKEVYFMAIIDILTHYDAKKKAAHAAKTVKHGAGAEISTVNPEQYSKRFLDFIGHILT
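Compounds were pin-transferred onto PI5P4Kalpha and substrate in HEPES pH 7.4 buffer with EGTA, CHAPS and 5% DMSO. ATP (5 microM final) started the reaction, which ran 60 minutes at room temperature before ADP-Glo detection.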
KAT2A inh: inhibitors of human GCN5L2 histone acetyltransferase; actives 0.21% (n = 390,000); Q92830; GCN5L2 HAT assay, ThioGlo1 CoA-SH fluorescence; Potency, µM (highest dose often 58.9 µM), usual class: inhibitors
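Free CoA generated was detected with ThioGlo1 (50uM) fluorescence at Ex340nm/Em540nm, read immediately and after 20 min at room temperature. Enzyme, 20 nM in HEPES pH 7.5 buffer, saw compounds 15 min before adding 75uM H3(1-25) peptide and 70uM acetyl-CoA.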
Rango release inh: prevents RanGTP from dissociating the Rango-importin beta complex | O95149+P62826 | Potency, µM (doses to about 46.1 µM) | actives 0.071% (n = 340,000) | Biochemical FRET Rango-importin beta, RanGTP-induced dissociation; calls by dose curve; also: nearly all actives have a fitted effect of over 45% in size
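FRET read at 45 min, room temperature: inhibitors block the CFP/YFP signal rise when RanGTP (0.6 uM Ran, 2 mM GTP, 0.2 uM RCC1) frees Rango (0.1 uM) from importin beta (0.25 uM). Pre-read after 5 min compound exposure flags interference.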
Each line names hits and unclear results; the compound was inactive in the other large screens. This is a sample that favours compounds with a hit; in the whole collection about 3.6% have one here. Unless noted, calls follow the shape of the dose curve; as a rule, active = well fitted curve in the direction sought with a large enough effect; inconclusive = small, poorly fitted or top-dose-only effect, or another doubt; inactive = no such curve, though single readings can be large; an effect the other way counts as inactive or inconclusive.

COc1cc(C)c2c(c1C=O)Oc1c(c(C)c(O)c3c1C(O)OC3=O)OC2=O (stereo not drawn)	VDR inhibitor 44.7µM, Rango-impB inh inconclusive, PI5P4Ka inh -63.7, Rango release inh inconclusive
O=C(CSc1ccc(Cl)cc1)NC(=O)NCc1ccco1	VDR inhibitor inconclusive, PLK1 PBD inh 3µM
Cc1ccc(NC(=O)CN2C(=O)NC(C)(c3ccc(Cl)cc3)C2=O)cc1 (stereo not drawn)	none
COc1cccc(CNC(=O)CCNS(=O)(=O)c2ccc3c(c2)CC(C)N3C(C)=O)c1 (stereo not drawn)	VDR inhibitor inconclusive, PLK1 PBD inh 26.7µM
COc1ccc(C(=O)O)cc1S(=O)(=O)NC(C)(C)C	PLK1 PBD inh 24µM
CCOC1=C2[C@H](c3ccccc3)N(S(=O)(=O)c3ccc(C)cc3)C(C(C)(C)C)[C@H]2C(C#N)(C#N)C(C#N)(C#N)C1 (stereo partly drawn)	PI5P4Ka inh -50 (no result: VDR inhibitor, Rango-impB inh, KAT2A inh, Rango release inh)
CCCCC1(C)NC(=S)N2N1C(=S)NC2(C)CCCC (stereo not drawn)	VDR inhibitor 79µM, PI5P4Ka inh inconclusive, KAT2A inh inconclusive
O=C(O)c1cc(=O)c2ccccc2[nH]1	none
CC(C)CCNC(=O)CN1C(=O)CSc2ccc(S(=O)(=O)N3CCC(C)CC3)cc21	none (no result: PLK1 PBD inh, Rango-impB inh, PI5P4Ka inh, Rango release inh)
Cc1nc2cnc(N3CCNCC3)nc2n(CCC#N)c1=O	KAT2A inh 28.2µM (no result: PLK1 PBD inh, Rango-impB inh, PI5P4Ka inh, Rango release inh)
C#CC(C)OC(=O)Nc1cccc(Cl)c1 (stereo not drawn)	none (no result: PLK1 PBD inh, Rango-impB inh, PI5P4Ka inh, Rango release inh)
Clc1ccc2c(N/N=C/c3cccnc3)ccnc2c1	none
CCOC(=O)N1CCN(C(=O)CCSc2ccc(C)cc2)CC1	PLK1 PBD inh 3.4µM, PI5P4Ka inh inconclusive
CC1=NN(c2ccccc2)C(=O)/C1=C\c1sccc1C	VDR inhibitor inconclusive, PLK1 PBD inh 11µM
Cc1ccc(C)c(Cn2c(C3CC(=O)N(c4ccccc4C)C3)nc3ccccc32)c1 (stereo not drawn)	none (no result: PLK1 PBD inh, Rango-impB inh, PI5P4Ka inh, Rango release inh)
O=C(CN1C(=O)C2CCCCC2C1=O)Nc1nc(-c2ccccn2)cs1 (stereo not drawn)	PLK1 PBD inh 24µM
CCn1c(=O)cc(OCC(=O)NC(C)c2ccc3c(c2)OCCO3)c2ccccc21 (stereo not drawn)	PLK1 PBD inh 27µM
CC1CCN(c2oc(-c3cccs3)nc2S(=O)(=O)c2ccc(Cl)cc2)CC1	VDR inhibitor inconclusive (no result: PLK1 PBD inh, Rango-impB inh, PI5P4Ka inh, Rango release inh)
CC(/C=C/C(=O)NO)=C\[C@@H](C)C(=O)c1ccc(N(C)C)cc1	VDR inhibitor inconclusive (no result: PLK1 PBD inh, Rango-impB inh, PI5P4Ka inh, Rango release inh)
CCOc1ccc(C(=O)/C=C/c2cn(CC(O)CN3CCc4ccccc43)c3ccccc23)cc1 (stereo not drawn)	none (no result: PLK1 PBD inh, Rango-impB inh, PI5P4Ka inh, Rango release inh)
C=C(C(=O)OCC)C(=O)c1ccccc1	none (no result: PLK1 PBD inh, Rango-impB inh, PI5P4Ka inh, KAT2A inh, Rango release inh)
O=C(O)c1ccc(Cl)cc1Nc1nc2cc(Cl)ccc2o1	VDR inhibitor inconclusive, PLK1 PBD inh 18.9µM, KAT2A inh inconclusive
COc1ccc(NC(=O)c2ccc(N3C(=O)C4CC=C(Cl)CC4C3=O)cc2)cc1 (stereo not drawn)	PI5P4Ka inh -51
COc1ccc(CC(=O)NCC(c2ccc(N(C)C)cc2)N2CCOCC2)cc1OC (stereo not drawn)	none (no result: PLK1 PBD inh, Rango-impB inh, PI5P4Ka inh, Rango release inh)
O=C(Cn1cc(C(=O)c2ccncc2)c(=O)c2cc(F)ccc21)Nc1ccc(Cl)cc1	none (no result: PLK1 PBD inh, Rango-impB inh, PI5P4Ka inh, Rango release inh)
Cc1cc(-n2c(C)cc(C(=O)CSc3[nH]c(=O)cc(C(F)(F)F)c3C#N)c2C)no1	none
O=C(NCCn1cc(SCc2ccc(F)cc2)c2ccccc21)c1cccs1	none (no result: PLK1 PBD inh, Rango-impB inh, PI5P4Ka inh, Rango release inh)
COc1ccc(NC(=O)c2cccc(N3C(=O)c4cccc([N+](=O)[O-])c4C3=O)c2)cc1	none
CC(Sc1ccc2nnc(-c3ccc(F)cc3)n2n1)C(=O)O (stereo not drawn)	VDR inhibitor inconclusive, PLK1 PBD inh 27µM, PI5P4Ka inh inconclusive
Nc1nnc(SCC(=O)c2ccco2)s1	none (no result: PI5P4Ka inh)
